Bioassay records deposited in PubChem BioAssay by National Center for Advancing Translational Sciences (NCATS).
TSHR agonist = activates the human thyroid stimulating hormone receptor; P16473; HEK293-CNG-TSHR cells (CNG channel as cAMP sensor), membrane potential dye, cAMP; Potency, µM (series often up to 57.1 µM), for the others: at the top dose activation, actives largely listed as activators; 73,000 tested, 0.48% active; active = well fitted activation curve with a large enough effect in the main read-out, with a control signal flat, not every such curve was filed as active; inconclusive = small, poorly fitted or top-dose-only effect, or a change in a side signal; inactive = no such curve, though single readings can be large or run the other way; % of control where 0% means no effect;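 note: the control signal comes from parental cells without the receptor; potency is the fitted concentration of half-maximal effect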
Target sequence (P16473 whole entry, looked up): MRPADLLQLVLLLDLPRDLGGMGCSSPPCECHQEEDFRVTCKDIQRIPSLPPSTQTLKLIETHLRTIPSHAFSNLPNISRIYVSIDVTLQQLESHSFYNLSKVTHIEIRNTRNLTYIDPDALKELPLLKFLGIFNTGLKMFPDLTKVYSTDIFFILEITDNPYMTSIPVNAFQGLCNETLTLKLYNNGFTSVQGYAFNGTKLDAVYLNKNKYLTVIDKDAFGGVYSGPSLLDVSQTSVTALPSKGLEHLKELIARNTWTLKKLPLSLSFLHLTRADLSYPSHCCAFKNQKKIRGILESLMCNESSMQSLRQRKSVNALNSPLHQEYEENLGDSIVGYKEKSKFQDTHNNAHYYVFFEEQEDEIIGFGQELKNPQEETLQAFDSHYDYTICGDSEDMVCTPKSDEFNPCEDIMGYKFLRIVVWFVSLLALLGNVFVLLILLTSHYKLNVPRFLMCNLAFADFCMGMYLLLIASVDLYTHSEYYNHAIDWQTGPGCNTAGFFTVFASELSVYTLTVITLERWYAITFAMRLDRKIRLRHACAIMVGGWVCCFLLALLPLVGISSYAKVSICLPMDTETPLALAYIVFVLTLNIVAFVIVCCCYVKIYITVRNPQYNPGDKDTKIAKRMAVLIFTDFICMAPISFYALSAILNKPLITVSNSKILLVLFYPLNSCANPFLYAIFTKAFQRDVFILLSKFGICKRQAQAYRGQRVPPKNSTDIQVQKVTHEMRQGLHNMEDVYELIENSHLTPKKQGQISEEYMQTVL
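HEK 293 cells stably expressing TSHR and a cAMP-gated CNG channel; parental CNG-only cells as counterscreen. Cells preloaded 60 min with membrane potential dye plus 100 uM RO 20-1724, then compound 30 min; fluorescence read at 590 nm.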
HEK293 cAMP cs = counter-screen for TSHR agonists: cAMP increase in parental HEK293; parental HEK293 CNG cAMP sensor, membrane potential fluorescence; Potency, µM (titrated, usually from 57.1 µM), for the others: at the top dose activation, actives largely listed as activators; 73,000 tested, 2.5% active; note: potency is the fitted concentration of half-maximal effect; % of control where 0% means no effect; nearly all actives have a fitted effect of over 55% in size
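Counterscreen for endogenous-receptor signalling: CNG-channel HEK 293 cells report cAMP rise by membrane depolarization. After 60 min dye equilibration with 100 uM RO 20-1724, compounds incubated 30 min before bottom-read fluorescence at 590 nm.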
Luciferase inh = blocks Photinus pyralis firefly luciferase activity; 72,000 tested, 2.2% active; Potency, µM (series often up to 57.1 µM), inactives show at the highest dose activity change, negative = inhibition, usual class: inhibitors; AID 411; purified firefly luciferase, luminescence, 8 min; P08659; note: potency is the fitted concentration of half-maximal effect; % is set by controls: 0 for no effect and ±100 for the full control effect; nearly all actives have a fitted effect of over 40% in size
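Inhibition of light generation by firefly luciferase from ATP and luciferin was profiled with concentration-response curves per sample, ATP held at 10 uM within the enzyme's linear range. Plates were read by luminescence after an 8-minute ambient incubation.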
ERK AVP inh = blocks ERK signaling stimulated by vasopressin; HEK293-V1b, vasopressin-stimulated pERK AlphaScreen; Potency, µM (highest dose often 57.5 µM), for the others: top-dose activity, negative = inhibition, most hits filed as inhibitors; 72,000 tested, 0.99% active; AID 995; note: potency is the fitted concentration of half-maximal effect; % is set by controls: 0 for no effect and ±100 for the full control effect; nearly all actives have a fitted effect of over 55% in size
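HEK293 cells stably expressing V1b receptor, preincubated 30 min at 37 °C with compound, then stimulated 5 min with 25 nM vasopressin. Phospho-ERK by AlphaScreen SureFire after 5 h RT; normalized to DMSO and vasopressin; AC50 by Hill fit.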
Bst PK mod = alters activity of Bacillus stearothermophilus pyruvate kinase; purified pyruvate kinase, luminescence ATP production; ribose 5-phosphate activator present at AC10; Potency, µM; 51,000 tested, 1.2% active; in the data active = potency below about 11 µM; inconclusive = mostly about 12 µM to 25 µM;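 the screen sought inhibitors and activators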;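 note: potency is the fitted concentration of half-maximal effect; scaled between full activation by ribose 5 phosphate and full inhibition by luteolin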
GBA activity = human lysosomal glucosylceramidase modulation. P04062. purified enzyme, resorufin glucoside fluorescence (screen aimed at inhibitors), 20 min. Potency, µM. 48,000 tested, 1.1% active; in the data active = potency below about 15 µM; inconclusive = mostly about 16 µM to 33 µM;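 note: potency is the fitted concentration of half-maximal effect; the screen sought inhibitors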
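Wild-type enzyme at 0.2 nM final in 50mM citric acid/KH2PO4, 10mM sodium taurocholate, 0.01% tween-20, pH 5.9, with resorufin beta-D-glucopyranoside at 30 uM final. Compounds titrated, 20 min at RT, red fluorescence read; AC50 from titration.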
HEK293 cAMP cnt = raises cAMP in parental HEK293 cells lacking TSH receptor; shares compounds with TSHR agonist; 150 tested, under 10 active; parental HEK293 CNG biosensor, cAMP membrane potential fluorescence; activity change, negative = inhibition, % at 32.9 µM
Starred values were filed as active, the others as inactive; i = inactive; ? = inconclusive; · = not tested or not shown; [ ] = another dose, or the depositor's remark. An excerpt weighted towards active compounds, which were near 6.1% of everything screened. Unless noted, calls come from the whole dose curve; as a rule, active = well fitted curve in the direction sought with a large enough effect; inconclusive = small, poorly fitted or top-dose-only effect, or another doubt; inactive = no such curve, though single readings can be large; an effect the other way counts as inactive or inconclusive.

SMILES	TSHR agonist	HEK293 cAMP cs	Luciferase inh	ERK AVP inh	Bst PK mod	GBA activity	HEK293 cAMP cnt
COC(=O)c1cc(C(=O)OC)cc(N2C(=O)CC(Sc3nc(C)cc(C)n3)C2=O)c1 (stereo not given)	25µM*	0%	0%	-21%	i	>77	-8
C[C@@]12CCC(=O)C=C1CC[C@H]1[C@@H]2[C@@H](O)C[C@]2(C)[C@@H]1CC[C@@]2(O)C(=O)COC(=O)C1CCCC1	7%[11.4 µM]	11%[11.4 µM]	2%[11.4 µM]	0%[11.5 µM]	·	·	·
O=C(c1ccc(Br)o1)N(Cc1ccccc1)c1ccccn1	?	?	0%	?	·	·	4
O=C1c2ccccc2C(=O)N1Cc1nc(-c2ccccc2)no1	21%	4%	2%	6%	>11	>77	21[25.6 µM]
CSc1nc(NC(C)(C)C)nc(Oc2ccc(=O)[nH]n2)n1	25µM*	0%	1%	-22%	>57	>77	-3
CCCn1nnc(NC(=O)c2ccc(OCC)c(Cl)c2)n1	0%	-5%	-1%	-20%	>57	>77	·
CCCS(=O)(=O)N1CCN(C(=O)c2ccc(-c3ccccc3)cc2)CC1	·	17%[11.4 µM]	-9%	-9%	·	·	17
CS(=O)(=O)Nc1c(O)ccc2c1CCC[C@H]2C1=NCCN1	6%	5%	3%	3%	·	·	·
O=C1CC(c2ccco2)CC2=C1C(c1ccccc1)n1nc(C(F)(F)F)nc1N2 (stereo not given)	0.63µM*	10%	-1%	7%	>57	·	-7
Cn1cccc1Cc1nnc(SCC(N)=O)n1CCc1ccccc1	4%	3%	2%	-28%	·	·	3[25.6 µM]
COc1ccc(OCC2CN3C(CCC(C)C3c3ccc(Br)cc3)C(=O)O2)cc1 (stereo not given)	?	?	·	33%[11.5 µM]	·	·	·
COc1ccccc1N1CCN(CCCCNS(=O)(=O)c2cccc3c(N(C)C)cccc23)CC1	-48%	7%	-6%	4%	·	·	·
C=CC[C@@H]1C=C[C@H](O/N=C(\C)CCN2CCc3nc(-c4ccccc4)c(-c4ccccc4)cc3C2)[C@H](CO)O1	6%[11.4 µM]	27%[11.4 µM]	1%[11.4 µM]	6%[11.5 µM]	·	·	·
CN(C)c1ncc2nc(-c3ccccc3)c(=O)n(CCC#N)c2n1	3%	12%	1%[11.4 µM]	-28%	·	·	·
COc1cc(/C=N/n2c(SC)nnc(C(C)(C)C)c2=O)ccc1O	0%	-5%	2%	-30%	·	·	-8[25.6 µM]
Cc1ccccc1-c1nc(CN2CCC(C(=O)N3CCN(c4ccccn4)CC3)CC2)c(C)o1	11%	24%	2%	-12%	·	·	17[25.6 µM]
COc1ccc(C(=O)N(Cc2ccco2)Cc2cccs2)c(O)c1	2.5µM*	24%	0%	14%	>57	>77	-7
O=C(CN(Cc1ccc(F)cc1)S(=O)(=O)c1ccccc1)N1CCCCC1	25µM*	28%	-13%	-30%	·	·	-7
Cc1cccc(NC(=O)C2CCN(S(=O)(=O)c3cccc4nsnc34)CC2)n1	7%	2%	2%	14%	?	>77	·
Cc1ccc(C(C)C)c(OCC(=O)Nc2ccc(N3CCN(S(C)(=O)=O)CC3)cc2)c1	-38%	5%	0%	-18%	>57	>77	-30[25.6 µM]
Cc1nc(NCCO)c2nc(-c3ccccc3)n(CCN(C)C)c2n1	2%	2%	·	-28%	·	·	·
C=CCn1c(NCc2ccc3c(c2)OCO3)nc2ccccc21	2%	16%	-19%	-17%	·	>77	13[25.6 µM]
Cc1nn(C)c(C)c1S(=O)(=O)N(CC(=O)Nc1nccs1)c1ccc(C(C)C)cc1	7.9µM*	9%	1%	-28%	·	·	-9
Cc1ccc(N(CC(=O)NCc2ccco2)S(=O)(=O)c2ccccc2)cc1	?	?	0%	18%	·	·	-7
Cc1c(C(=O)Nc2ccncc2)oc2ccccc12	20%	141%	-10%	?	>57	·	·
